Values joined by “and” are separate entries in the source; they are usually repeats but may differ in a detail not shown here. Equal entries are not always repeated. The whole screen tested about 310,000 compounds, of which about 17,000 (5.5%) were called active. Another 11% or so got no clear call; they are omitted. Calls follow the shape of the dose curve; as a rule, active = well fitted inhibition curve with a large enough effect; inconclusive = small, poorly fitted or top-dose-only effect, or effect the other way; inactive = no such curve, though single readings can be large or run the other way. The full list was thinned out, with actives kept by preference. Some compounds were tested as several samples or in several runs, with calls that do not always agree.
molecular target: Nuclear receptor ROR-gamma (Mus musculus) (UniProt P51450); experiment: qHTS for inhibitors of ROR gamma transcriptional activity; conditions: Drosophila S2 Gal4-RORgamma UAS-luciferase reporter, 20 h; series mostly up to 53.6 µM; activity change, negative = inhibition: at the top concentration; also: nearly all actives have a fitted effect of over 60% in size
Method in brief: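 A Gal4/UAS one-hybrid system in insect cells: metallothionein-promoter Gal4–ROR gamma fusion plus Photinus luciferase reporter. Copper sulfate 700 uM final, 20 hr ambient incubation, luminescent detection after 10 min with reagent.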
% is scaled to controls: 0 for no effect and ±100 for the full control effect; potency is read from the fitted curve at half-maximal effect.

Nuclear receptor ROR-gamma (Mus musculus), sequence (P51450 whole entry, looked up, the tested form may be a part): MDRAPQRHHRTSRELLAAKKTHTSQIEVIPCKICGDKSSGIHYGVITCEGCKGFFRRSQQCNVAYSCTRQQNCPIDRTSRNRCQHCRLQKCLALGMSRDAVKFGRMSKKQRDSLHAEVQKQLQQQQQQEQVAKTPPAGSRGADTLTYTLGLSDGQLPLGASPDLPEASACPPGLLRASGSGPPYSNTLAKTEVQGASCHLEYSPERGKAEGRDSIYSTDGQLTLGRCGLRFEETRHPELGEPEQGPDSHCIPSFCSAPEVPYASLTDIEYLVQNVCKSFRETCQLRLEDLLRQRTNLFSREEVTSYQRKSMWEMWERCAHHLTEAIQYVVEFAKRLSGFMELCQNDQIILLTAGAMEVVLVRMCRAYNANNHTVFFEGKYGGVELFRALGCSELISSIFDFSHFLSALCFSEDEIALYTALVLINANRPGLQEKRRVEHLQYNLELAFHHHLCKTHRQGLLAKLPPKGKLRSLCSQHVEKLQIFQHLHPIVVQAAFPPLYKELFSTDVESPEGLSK

Row | SMILES | activity change, negative = inhibition | Potency
1 | O=C(CC(O)(C(F)(F)F)C(F)(F)F)Nc1ccc(Cl)c(Cl)c1 |  | 5.01 µM (active)
2 | O=C(/C=C/c1ccc2c(c1)OCCO2)c1ccc(O)cc1 |  | 1.26 µM (active)
3 | CCC(C)Sc1nc2c(cnn2-c2ccc(F)cc2)c(=O)[nH]1 (stereo not drawn) | -3.01% (inactive) | 
4 | CC(NC(=O)C1CCCN(S(=O)(=O)c2ccc(-n3cnnn3)cc2)C1)c1ccc(F)cc1 (stereo not drawn) | -2.24% (inactive) | 
5 | Cc1ccccc1CNC(=O)CCC(=O)N1Cc2ccccc2Oc2ncccc21 | 4.13% (inactive) | 
6 | CN(Cc1ccccc1)C(=O)C1CCCN(c2ncnc3c2nc2n3CCCCC2)C1 (stereo not drawn) | -2.47% (inactive) | 
7 | Cc1cc(C)c(C#N)c(N2CCC(C(N)=O)CC2)n1 | -3.81% (inactive) | 
8 | O=S(=O)(c1ccccc1)N(Cc1cccc(F)c1)c1ccccc1 | 2.19% (inactive) | 
9 | O=C(c1cccc(F)c1)N1CCC(O)(c2cccnc2)CC1 | 13.9% (inactive) | 
10 | COc1ccc(S(=O)(=O)/N=C2\C=C(NS(=O)(=O)c3ccccc3)C(=O)c3ccccc32)cc1 | -36.9% (inactive) | 
11 | O=C(c1cccc(C(=O)N2CCN(c3ccc(F)cc3)CC2)c1)N1CCN(c2ccc(F)cc2)CC1 | 4.17% (inactive) | 
12 | CC(=O)N1CCOc2ccc(S(=O)(=O)N3CCN(c4cccc(C(F)(F)F)c4)CC3)cc21 | 30.8% (inactive) | 
13 | COc1cccc(NC(=S)N(Cc2ccc(C)cc2)Cc2ccccn2)c1 | -103% (inactive) | 
14 | CC(C)(C)c1cc(C(=O)N/N=C/c2ccc([N+](=O)[O-])s2)n[nH]1 | -30.6% (inactive) | 
15 | COc1ccc(CCNC(=O)CCCCCNC(=O)N2CCn3c2nc2ccccc23)cc1OC | 4.74% (inactive) | 
16 | COc1ccc(-c2n[nH]c(C)c2-c2ccccc2OC)c(O)c1 |  | 8.91 µM (active)
17 | CCN(CC)CCN(C(=O)c1ccc(S(=O)(=O)N2CCOCC2)cc1)c1nc2cc3c(cc2s1)OCCO3 | 22.5% (inactive) | 
18 | CC(C)CCn1cnc2c1c(=O)n(CC(=O)NC(N)=O)c(=O)n2Cc1ccccc1 | 5.14% (inactive) | 
19 | Cc1ccc(CNS(=O)(=O)c2ccc3c(c2)N(C)CCO3)cc1 | 43.1% (inactive) | 
20 | COc1ccccc1CNC(=O)C1CCN(S(=O)(=O)c2ccc3c(c2)CC(C)N3C(=O)C2CC2)CC1 (stereo not drawn) | 14.5% (inactive) | 
21 | CCOC(=O)c1ccc(NC(=O)c2cccnc2)cc1 | 20.6% (inactive) | 
22 | CCCn1nnnc1NC(=O)COc1ccc(Cl)cc1C |  | 0.891 µM (active)

Row | SMILES | activity change, negative = inhibition | Potency
23 | N#Cc1ccccc1NC(=O)COc1c(Br)cc(Br)c2cccnc12 |  | 12.6 µM (active)
24 | Cc1cc(S(=O)(=O)NCc2ccccn2)c(Cl)cc1Cl |  | 7.08 µM (active)
25 | Cc1cc(/C=N/NC(=O)CC2(C)OCCO2)c(C)n1-c1ccc(Cl)c(Cl)c1 |  | 17.8 µM (active)
26 | O=C(/C=C/Sc1ncn[nH]1)c1ccc(Cl)cc1 |  | 4.47 µM (active)
27 | Cc1ccc(NC(=O)C/C(N)=N/O)cc1Cl | 15.1% (inactive) | 
28 | CC(=O)OCC(=O)[C@@]1(O)CC[C@@H]2[C@H]3CCC4=CC(=O)C=C[C@]4(C)[C@]3(F)[C@@H](O)C[C@@]21C | -4.5% [at 2.98 µM] (inactive) | 
29 | O=S(=O)(NCCc1ccc(Cl)cc1)c1cccs1 | 23.7% (inactive) | 
30 | Fc1ccccc1Cn1cnc(NC(=S)NCCc2ccccc2)n1 | 12.5% (inactive) | 
31 | COCCNC(=S)Nc1cc(S(=O)(=O)N2CCOCC2)ccc1N1CCCCC1 |  | 0.891 µM (active)
32 | CCCCn1c(-c2cccc(C)c2)nc2cc3[nH]c(=O)c(C(C)C)nc3cc21 | -44.1% (inactive) | 
33 | COc1c(O)cc2oc(-c3ccc(O)c(O)c3)cc(=O)c2c1O |  | inactive and 12.6 µM (active)
34 | COc1cccc(OCc2cc(C(=O)N3CCN(C(=O)c4ccco4)CC3)no2)c1 | 43.6% (inactive) | 
35 | CCC(=O)/C(=C(/O)c1ccccc1)c1nc2ccccc2[nH]1 |  | 6.31 µM (active)
36 | Cc1ccc2cc(C#N)c(NCCNC(=S)NCCCN3CCOCC3)nc2c1 | -78.1% (inactive) | 
37 | COc1cc(/C=N/Nc2nc3ccccc3s2)ccc1O | -23% (inactive) | 
38 | CC/C(=N\NC(=S)NC(C)C)c1ccc(OC(F)F)cc1 |  | 0.562 µM (active)
39 | CC(=O)NC(Cc1c[nH]c2ccccc12)C(=O)NCCc1ccccc1 (stereo not drawn) | 6.43% [at 1.91 µM] (inactive) | 
40 | CCOc1ccc(S(=O)(=O)Nc2nc3cc(OC)ccc3s2)cc1 | 2.49% (inactive) | 
41 | CCOc1cc2[nH]c(=S)n(Cc3ccc(C(=O)NCCOC)cc3)c(=O)c2cc1OCC | -43.7% (inactive) | 
42 | C=CCn1cc(Cl)cc(C(=O)Nc2ccccc2)c1=O | 14.3% (inactive) | 
43 | COc1cc(C(=O)NC2CCN(Cc3ccccc3)CC2)cc(Cl)c1OC(C)C | -13.7% (inactive) | 
44 | FC(F)(F)c1nnc2c3ccccc3c(Cl)nn12 | -22.3% (inactive) | 

Row | SMILES | activity change, negative = inhibition | Potency
45 | Cc1ccc(Cn2cc(C(=O)NN)c(=O)c3ccc(F)cc32)cc1 | -6.79% (inactive) | 
46 | COc1ccc(CNC2CCCCC2)cc1 | -10.4% (inactive) | 
47 | O=C(Nc1cccc(-c2cccc(Cl)c2)c1)C1CCN(C2CCC2)CC1 | -24.5% (inactive) | 
48 | N#Cc1c(Cl)nc(-c2cccnc2)nc1-c1ccccc1 | 0.184% (inactive) | 
49 | CCCC(=O)Nc1nnc(-c2ccccc2)o1 |  | 7.94 µM (active)
50 | CCOC(=O)C1=C(c2ccccc2)NC(=S)NC1c1ccc(Cl)cc1 (stereo not drawn) |  | 7.94 µM (active)
51 | CN(CC(=O)Nc1ccccc1C(F)(F)F)C(=O)Cc1ccccc1F | -27.9% (inactive) | 
52 | CC1CN(S(=O)(=O)c2cccc(C(F)(F)F)c2)CN1C(=O)N1CCOCC1 (stereo not drawn) | -13.4% (inactive) | 
53 | CCc1nnc(NC(=O)CCC(=O)N2CCN(c3cc(C)ccc3C)CC2)s1 | 0% (inactive) | 
54 | COC(=O)Cc1[nH]n(-c2nc3ccccc3s2)c(=O)c1C(C)=Nc1ccc(OC)cc1 | -5.29% (inactive) | 
55 | COc1ccc2c(c1)N(C)/C(=C1/SC(=S)N(NC(C)=O)C1=O)S2 | 4.75% (inactive) | 
56 | CCCCN1C(=S)NC[C@@H]1C(C)CC (stereo partly drawn) |  | 3.55 µM (active)
57 | COc1ccccc1N=Cc1c(O)c2ccccc2oc1=O | -38.7% (inactive) | 
58 | COCCNC(=O)C(c1ccc(C)cc1)N(C(=O)CCC(=O)Nc1ccccn1)c1cccc(C)c1 (stereo not drawn) | 2.25% (inactive) | 
59 | Cc1ccc(-c2ccc(=O)n(Cc3ccc(F)cc3Cl)n2)cc1 | -1.89% (inactive) | 
60 | Cc1n[nH]c(=O)c2c1nnn2Cc1ccc(F)cc1 | 1.18% (inactive) | 
61 | CC(NC(=O)c1cc2cc(Cl)ccc2oc1=N)c1ccccc1 (stereo not drawn) | -1.8% (inactive) | 
62 | COc1cc(OC)c(NS(=O)(=O)c2cn(C)cn2)cc1Cl | -31.2% (inactive) | 
63 | Cc1cccc2[nH]c(CN(C)C(=O)C3CCC(=O)N(CCc4ccccc4)C3)nc12 (stereo not drawn) | -19.4% (inactive) | 
64 | CSCc1cc(N(C)C)nc(SCc2ccc(Cl)cc2Cl)n1 |  | 8.91 µM (active)
65 | COC(=O)c1ccc(N2CCOCC2)c(NC(=O)c2ccc3c(c2)OCCO3)c1 | -23.4% (inactive) | 
66 | CNC(=S)N/N=C/c1ccc(OCc2ccccc2)c(Br)c1 |  | 1.26 µM (active)

Row | SMILES | activity change, negative = inhibition | Potency
67 | CCc1ccc(CN(C)Cc2nc(Cc3ccccc3)no2)nc1 |  | 11.2 µM (active)
68 | CCc1ccc(N(C(=O)c2csnn2)C(C(=O)NC2CCCCC2)c2cccnc2)cc1 (stereo not drawn) | 15.8% (inactive) | 
69 | O=C(NCCCc1ccccc1)C(=O)c1c[nH]c2ccccc12 | 15.9% (inactive) | 
70 | CCCn1c(C(O)c2cc(OC)ccc2OC)nc2ccccc21 (stereo not drawn) |  | 17.8 µM (active)
71 | Cc1cccc(-c2nc(CS(=O)CC(=O)NC(C)CCc3ccccc3)c(C)o2)c1 (stereo not drawn) | 43.4% (inactive) | 
72 | COc1ccc(C(=O)Nc2cccnc2)cc1C(=O)Nc1cccnc1 | 18.5% (inactive) | 
73 | c1ccc(-c2nnc3n2NC(c2ccc4c(c2)OCO4)S3)cc1 (stereo not drawn) |  | 7.94 µM (active)
74 | COc1ccc(C2=NS(=O)(=O)N(C)C(C(=O)N(C)Cc3ccccc3)=C2)cc1 | 10.9% (inactive) | 
75 | CCC(C)(C)n1nnnc1C(c1ccccc1OC)N1CCSCC1 (stereo not drawn) | -15.1% (inactive) | 
76 | COc1ccc(/C=N/NC(=O)c2ccc(Cl)cc2)cc1COC(C)=O | 1.99% (inactive) | 
77 | CCOc1cc(/C=N/Nc2cc(C)nc3ccc(C)cc23)ccc1O | -24.7% (inactive) | 
78 | CCn1c2ccc(F)cc2c2nnc(SCCN3CCOCC3)nc21 | -15.5% (inactive) | 
79 | Cc1cccc(C(=O)N2CCCC(Nc3ccc(C(C)C)cc3)C2)n1 (stereo not drawn) | -0.214% (inactive) | 
80 | Cc1nc2ccccc2c(=O)n1NC(=O)c1ccccc1 | -41% (inactive) | 
81 | Cc1n[nH]c(=O)n1-c1ccc(Oc2ccccc2)cc1 |  | 2.82 µM (active)
82 | COc1ccc(-c2cc(=O)oc3cc(OC(C)C(=O)Nc4ccc(CN5CCOCC5)cc4)ccc23)cc1 (stereo not drawn) | 37.1% (inactive) | 
83 | CCOC(=O)/C(=N\Nc1ccccc1[N+](=O)[O-])c1csc(Nc2ccccc2)n1 |  | 11.2 µM (active)
84 | O=C(Cc1ccc([N+](=O)[O-])cc1)Nc1ccc(C(=O)N2CCOCC2)cc1 | -21% (inactive) | 
85 | CN(C)C(=O)CCC(=O)N1CCCCC1C(=O)Nc1ccc(Oc2ccccc2F)cc1 (stereo not drawn) | 21.8% (inactive) | 
86 | COc1cc(/C=N/NC(=O)c2cccnc2)ccc1OC(=O)c1cccc(Br)c1 |  | 11.2 µM (active)
87 | Cc1cc(NC(=O)[C@H](C)NC(=O)c2ccco2)ccc1Br | 2.23% (inactive) | 
88 | O=c1[nH]nc(CSCc2ccccc2Cl)[nH]1 | 13.7% (inactive) | 

Row | SMILES | activity change, negative = inhibition | Potency
89 | COc1cc(OC)cc(C(=O)NCCSCc2ccc(Cl)cc2)c1 | 18.3% (inactive) | 
90 | CCOC(=O)CNc1nc(Cl)nc(Nc2ccc(OC)cc2OC)n1 | 17.4% (inactive) | 
91 | CC(=O)Oc1cccc(C(=O)Nc2ccccc2NC(=O)c2cccc(OC(C)=O)c2)c1 | 17.2% (inactive) | 
92 | COc1ccc(-c2noc(CNC(=O)C(C)Oc3ccccc3)n2)cc1 (stereo not drawn) | 0.639% (inactive) | 
93 | CC(C)(C)OC(=O)CNC(=O)c1[nH]cnc1C(=O)N[C@@H](Cc1ccccc1)C(=O)OCc1ccccc1 | 20% (inactive) | 
94 | Cc1ccc(NC(=O)C(=O)NCc2ccco2)c(C)c1 | 18.4% (inactive) | 
95 | O=C(/C=C/c1ccc(Cl)c([N+](=O)[O-])c1)c1cccnc1 | -10.5% (inactive) | 
96 | Cn1cc(S(=O)(=O)Nc2ccc(Cl)cc2Cl)c(=O)n(C)c1=O | -23.8% (inactive) | 
97 | Cc1ccc(NC(=O)c2cccnc2C(=O)Nc2ccc(C)cc2)cc1 | 33.9% (inactive) | 
98 | Cc1cc(Cl)ccc1OCCCC(=O)Nc1cccc(-n2cnnn2)c1 | 35% (inactive) | 
99 | COc1ccc(-c2oc3ncnc(NCCCO)c3c2-c2ccc(OC)cc2)cc1 | 22.4% (inactive) | 
100 | Cc1cc(-n2nc(C)cc2C)n2nc(C)c(-c3ccccc3)c2n1 | -12.8% (inactive) | 
101 | CC(C)c1ccc(NC(=O)Cn2ncc3ccccc32)cc1 | 26.2% (inactive) | 
102 | CCOC(=O)c1cccc(NC(=O)CCc2nnc3ccc(N4CCOCC4)nn23)c1 | -7.72% (inactive) | 
103 | COC(=O)[C@H](C)NC(=O)Nc1ccc(OC(F)(F)F)cc1 | 5.22% (inactive) | 
104 | Cc1ccc(OCC(=O)NC(C)c2ccccc2)cc1C (stereo not drawn) | 27% (inactive) | 
105 | COCC(=O)Nc1c(C(=O)N2CCCC2)oc2ccccc12 | 26.7% (inactive) | 
106 | CC(=O)NCC(=O)NC1CCCc2c1cnn2-c1ccccc1F (stereo not drawn) | 11.1% (inactive) | 
107 | CC(C)NS(=O)(=O)c1ccc(OCC(=O)NC2CCCCCC2)cc1 | -17.8% (inactive) | 
108 | COc1cccc(NC(=O)NCCN2CCCCC2)c1 | -0.679% (inactive) | 

From PubChem BioAssay AID2551 (National Center for Advancing Translational Sciences (NCATS), 2010)
